Measured values reported in PubChem BioAssay (Tox21).
Inconclusive results are not listed. A number with no mark means an inactive call. Active and inactive are the calls of the source. The call rests on the fitted dose curve.
On the % scale 0 is the no-effect control and ±100 the full control effect.

Each compound was assayed against Retinoic acid receptor RXR-alpha (Homo sapiens) (UniProt P19793) (assay: qHTS assay to identify small molecule agonists of the RXR signaling pathway (AID 1159527; further: nearly all actives have a fitted effect of over 35% in size)). Conditions: HEK293T RXRa-UAS-bla, beta-lactamase ratio, 16 h; series mostly up to 76.8 µM; activation: at the top concentration.
Chain of Retinoic acid receptor RXR-alpha (Homo sapiens) (P19793 whole entry, looked up): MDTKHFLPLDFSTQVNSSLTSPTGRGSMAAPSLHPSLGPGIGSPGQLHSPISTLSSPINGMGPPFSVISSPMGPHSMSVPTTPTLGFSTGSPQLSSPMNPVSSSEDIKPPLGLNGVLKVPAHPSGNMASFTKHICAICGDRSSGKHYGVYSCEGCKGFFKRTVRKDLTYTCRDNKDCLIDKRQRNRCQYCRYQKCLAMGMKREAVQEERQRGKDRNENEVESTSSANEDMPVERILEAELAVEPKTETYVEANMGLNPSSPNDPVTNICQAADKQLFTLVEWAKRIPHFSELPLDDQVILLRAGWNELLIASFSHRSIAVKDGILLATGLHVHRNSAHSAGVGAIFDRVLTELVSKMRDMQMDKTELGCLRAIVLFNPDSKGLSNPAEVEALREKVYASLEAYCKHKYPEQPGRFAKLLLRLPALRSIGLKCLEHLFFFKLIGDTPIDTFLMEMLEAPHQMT
Source text: U.S. Tox21 Program National Center for Advancing Translational Sciences [NCATS] NIH Chemical Genomics Center [NCGC] U.S. Environmental Protection Agency [EPA] National Institutes of Environmental Health Sciences [NIEHS] National Toxicology Program [NTP] U.S. Food and Drug Administration [FDA] Tox21 Assay Overview: The Retinoid X receptor (RXR), a nuclear hormone receptor expressed in liver, spleen, placenta, epidermis, central nervous system. These receptors are able to form homo and heterodimers with other nuclear receptors and due to this heterodimerizing ability, RXR functions as master regulators producing diverse physiological effects. Three subtypes of RXR exist; alpha, beta and gamma. Retinoid X receptor alpha (RXR-alpha) has potential roles in metabolic signaling pathways, skin alopecia, dermal cysts, cardiac development, insulin sensitization etc. Therefore screening environmental chemicals on RXR-alpha signaling can be used for the studies focused on such therapeutic applications. For quantification of RXR-alpha ligands signaling, GeneBLAzer RXR alpha-UAS-bla HEK 293T (Life Technologies, Carlsbad, CA) cells containing a beta-lactamase reporter-gene under control of Retinoid X receptor-alpha response element were used to screen Tox21 10K library.
Tox21 Assay Protocol Summary: RXR-alpha HEK 293T cells were dispensed at 2,000 cells/6 uL of assay medium containing 2% charcoal-stripped FBS using a Multidrop Combi (ThermoFisher Scientific, Waltham, MA) dispenser. The assay was performed in black wall/clear-bottom 1536-well plates (Greiner Bio-One North America Inc. Monroe, NC). 9-cis retinoic acid was used as a positive control in the agonist mode screen. After the assay plates were incubated at 37 C and 5% CO2 for 5 hr, 23 nL of compounds dissolved in DMSO, positive controls or DMSO only were transferred to the assay plate by a Pintool station (Kalypsys, San Diego, CA). The assay plates were incubated at 37 C and 5% CO2 for 16 hr. One uL of LiveBLAzer B/G FRET substrate (Life Technologies) was added using a Flying Reagent Dispenser (Aurora Discovery, San Diego, CA) and the plates were incubated at room temperature for 2 hr. Fluorescence intensity (405 nm excitation, 460/530 nm emission) was measured using an Envision plate reader (PerkinElmer, Shelton, CT).
In the case of `CC(=O)[C@H]1CC[C@H]2[C@@H]3C[C@H](C)C4=CC(=O)CC[C@]4(C)[C@H]3[C@@H](O)C[C@]12C`, the “activation” value is reported as -12.9% [at 35.3 µM]. `Cc1nc2ccccc2s1` was tested, and the “activation” value was -4.77%. For `O=C(O)c1snc(Cl)c1Cl`, the “activation” value was -3.06%. For `CCCCOC(=O)CCS`, the “activation” value was 9.05%. In the case of `C/C=C(\C)C(=O)OCCC(C)CCC=C(C)C` (stereo not given), the “activation” value is reported as -17.9%. With `CCC(C)(O)CCC=C(C)C` (stereo not given) the “activation” value was 16%. `CC(CCO)CCc1ccccc1` (stereo not given) was tested, and the “activation” value was -4.63%. `COCc1c(C(C)C)nc(C(C)C)c(/C=C/[C@@H](O)C[C@@H](O)CC(=O)O)c1-c1ccc(F)cc1` was tested, and the “activation” value was -10.1% [at 35.3 µM]. In the case of `CCC(=O)OC/C=C/c1ccccc1`, the Potency is reported as “inactive”. In the case of `CC1(C)C2=CCCC(C)(C)[C@]23CC[C@H]1C3`, the “activation” value is reported as -16.2%. `C[N+](C)(C)CCOC(N)=O` was tested, and the “activation” value was 14.2% [at 35.3 µM]. In the case of `CC1CN(c2cc3c(cc2F)c(=O)c(C(=O)O)cn3-c2ccc(F)cc2F)CCN1` (stereo not given), the activation is reported as -0.207% [at 6.98 µM]. `CCOC(=O)N1CCC(n2c(=O)[nH]c3cc(Cl)ccc32)CC1` was tested, and the “activation” value was -12.8% [at 35.3 µM]. `C=CC(=C)CCCC(C)(C)OC(C)=O` was tested, and the “activation” value was -4.12%. For `CCCCCCCCCCCCCCC[C@H](O)[C@@H](N)CO`, the “activation” value was 8.75% [at 35.3 µM]. For `O=C(CCC1CCN(Cc2ccccc2)CC1)c1ccc2c(c1)NCCCC2`, the “activation” value was -18.5% [at 35.3 µM]. In the case of `CC(=O)OCC(=O)[C@@]12OC(C)(C)O[C@@H]1C[C@H]1[C@@H]3C[C@H](F)C4=CC(=O)C=C[C@]4(C)[C@@]3(F)[C@@H](O)C[C@@]12C`, the “activation” value is reported as 4.92% [at 35.3 µM]. With `CCCCC(=O)O[C@]1(C(=O)CO)CC[C@H]2[C@@H]3CCC4=CC(=O)CC[C@]4(C)[C@H]3[C@@H](O)C[C@@]21C` the “activation” value was -12.5% [at 35.3 µM]. With `CCCCC/C(=C\c1ccccc1)CO` the “activation” value was -10.9%. For `C/C(=N/NC(=O)c1ccncc1)C(=O)O`, the “activation” value was -7.45% [at 35.3 µM]. `CCn1cc(C(=O)O)c(=O)c2cc(F)c(N3CCNCC3)nc21` was tested, and the “activation” value was 8.62% [at 35.3 µM]. For `CC(C)(O)c1ccccc1CC[C@@H](SCC1(CC(=O)O)CC1)c1cccc(/C=C/c2ccc3ccc(Cl)cc3n2)c1`, the “activation” value was -11.4% [at 35.3 µM]. In the case of `CCC1(C)CC(=O)NC1=O` (stereo not given), the “activation” value is reported as 4.05% [at 35.3 µM]. `O=C(/C=C/c1ccccc1)OCCCc1ccccc1` was tested, and the “activation” value was -11.5%. `Nc1ccc(S(=O)(=O)O)c(N)c1` was tested, and the “activation” value was 1.41%. In the case of `O=C(CS)OCCOC(=O)CS`, the “activation” value is reported as 19.6%. With `c1cnc2c(n1)CCCC2` the “activation” value was 15.5%. With `CN1CCCN=C1/C=C/c1cccs1` the “activation” value was 2.07% [at 35.3 µM]. `c1ccc(COCc2ccccc2)cc1` was tested, and the “activation” value was 15.7%. With `CC(C)CCCC(=O)O` the “activation” value was 0.336%. For `COC(OC)(C(=O)c1ccccc1)c1ccccc1`, the “activation” value was -15.5%. With `[O]=[Bi]` the activation was -1.06% [at 6.98 µM]. For `CC(=O)Nc1ccccc1C`, the “activation” value was 15.1%. In the case of `CC1(C)C(=O)N(Br)C(=O)N1Cl`, the “activation” value is reported as -16.4%. `COC(=O)[C@@H]1CC2=CC(=O)CC[C@]2(C)[C@@]23O[C@@H]2C[C@@]2(C)[C@@H](CC[C@@]24CCC(=O)O4)[C@H]13` was tested, and the “activation” value was 5.85% [at 35.3 µM]. For `O=C(O)c1cccnc1C(=O)O`, the “activation” value was 12.3%. `CCCC(=O)O[C@]1(C(=O)COC(=O)CC)CC[C@H]2[C@@H]3CCC4=CC(=O)CC[C@]4(C)[C@H]3[C@@H](O)C[C@@]21C` was tested, and the activation was 11.5% [at 15.8 µM]. With `NC(=O)Nc1ccc(Cl)cc1` the “activation” value was 1.47%. In the case of `CC(C)CCCCCCOC(=O)CCCCC(=O)OCCCCCCC(C)C`, the “activation” value is reported as -2.49%. For `CCCCCCCC/C=C\CCCCCCCC(=O)OC`, the “activation” value was 0.0327%.
